# Assay results published in PubChem BioAssay AID717 (Columbia University Molecular Screening Center, 2007).
# Screen size: about 91,000 compounds; about 40 (0.04%) were called active. Rule as the data show it: active = activation above about 37%; inactive = the rest. The list is a sample of the results.
# Biological target: Bifunctional epoxide hydrolase 2 (Homo sapiens) (UniProt P34913)
# Experiment: sEH enzyme activity enhancers – biochemical, human sEH, primary screen (AID 717)
# Settings: purified human sEH enzymatic activity, activator screen; at 2 µM; stronger effect = higher value
# Chain of Bifunctional epoxide hydrolase 2 (Homo sapiens) (P34913 whole entry, looked up): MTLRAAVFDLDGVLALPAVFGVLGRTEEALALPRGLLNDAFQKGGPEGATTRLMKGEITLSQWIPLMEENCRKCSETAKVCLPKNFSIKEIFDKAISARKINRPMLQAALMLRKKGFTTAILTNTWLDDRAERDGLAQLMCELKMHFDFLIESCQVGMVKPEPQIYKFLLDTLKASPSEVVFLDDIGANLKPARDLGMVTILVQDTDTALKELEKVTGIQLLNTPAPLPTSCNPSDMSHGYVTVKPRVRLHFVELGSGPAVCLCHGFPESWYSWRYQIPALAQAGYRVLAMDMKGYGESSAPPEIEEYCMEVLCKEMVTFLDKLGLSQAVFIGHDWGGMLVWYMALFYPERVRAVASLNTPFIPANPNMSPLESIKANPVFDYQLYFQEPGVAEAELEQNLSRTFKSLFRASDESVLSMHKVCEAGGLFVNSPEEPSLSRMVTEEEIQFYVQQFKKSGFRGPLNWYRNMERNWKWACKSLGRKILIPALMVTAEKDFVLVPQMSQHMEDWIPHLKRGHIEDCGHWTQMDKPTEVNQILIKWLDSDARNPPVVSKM
row,SMILES,activation
1,COc1ccc(C)cc1NC(=O)CCC(=O)Nc1nnc(C(F)(F)F)s1,-15.1% (inactive)
2,Cc1nnsc1S(=O)(=O)Cc1ccccc1Cl,-3.8% (inactive)
3,CCCCNC(=O)c1onc(CSc2cccc(OC)c2)c1C(=O)O,11.8% (inactive)
4,CS(=O)(=O)N1CCN(c2ccc(C(=O)NC3C4CC5CC(C4)CC3C5)cc2[N+](=O)[O-])CC1 (stereo unspecified),8.8% (inactive)
5,C(=N/N1CCN(c2ccccc2)CC1)/c1cccs1,4.8% (inactive)
6,COCCCNC(NC(=O)c1ccc(C)cc1)C(Cl)(Cl)Cl (stereo unspecified),18.3% (inactive)
7,CCOC(=O)C1=C(CN2CCc3ccccc32)NC(=O)NC1c1cc(C)ccc1C (stereo unspecified),7.8% (inactive)
8,Nc1ccc(-c2sc(N)nc2-c2ccccc2)cc1,10.7% (inactive)
9,COCC(C)NC(=O)c1ccc(-n2nc(C(F)(F)F)cc2-c2cccs2)cc1 (stereo unspecified),3.4% (inactive)
10,CC(=O)c1cn(CCCCCCCCCCn2cc(C(C)=O)c(=O)[nH]c2=O)c(=O)[nH]c1=O,3.2% (inactive)
11,Cc1csc(=NC(=O)c2ccccc2)n1CCO,7.3% (inactive)
12,CCc1ccc(C(=O)CSc2nnc(C)c(=O)[nH]2)cc1,-0.4% (inactive)
13,CCCn1nnnc1NC(=O)COc1ccc(Cl)cc1C,36.8% (inactive)
14,COc1ccccc1CNC(=O)c1ccc(SC)cc1OC,1% (inactive)
15,Cc1nn(C)cc1/C=C1\CCC/C(=C\c2cn(C)nc2C)C1=O,11.7% (inactive)
16,CCN(CC)c1nc(-c2ccccc2)cc(C(F)(F)F)c1C#N,30.7% (inactive)
17,Nc1c(-c2cccc(Cl)c2)cnn1-c1cccc([N+](=O)[O-])c1,0.1% (inactive)
18,O=c1c2ccccc2c(-c2ccc(Br)cc2)nn1Cc1ccccc1,-4.3% (inactive)
19,O=C(COC(=O)c1ccccc1NC(=O)c1ccco1)Nc1ccc2c(c1)OC(F)(F)O2,-28.9% (inactive)
20,CCCCNCc1ccc(SC)cc1,-8.5% (inactive)
21,NC(=O)N1CCCC1C(=O)Nc1ccc(Cl)c(Cl)c1 (stereo unspecified),-4.5% (inactive)
22,CCCCNC(=O)CSc1nc2ccc(NC(=O)CSc3nnc(COc4ccccc4C)n3C)cc2s1,-88.3% (inactive)
23,Cc1cc(C(=O)OCC(=O)Nc2ccc(F)c(F)c2)c(C)o1,-9.4% (inactive)
24,COc1ccc(CCNC(=S)NC(=O)/C=C/c2ccc(C)cc2)cc1OC,3.7% (inactive)

row,SMILES,activation
1,CC1=NN(Cc2ccccc2)C(=O)/C1=C/c1ccc(N(C)C)cc1,4.2% (inactive)
2,CCn1cc(C(=O)N/N=C(/C)c2ccc(F)cc2)c(=O)c2cc(F)c(N3CCCC3)cc21,11.6% (inactive)
3,COc1ccc(NS(=O)(=O)c2ccc(NC(=S)NC(=O)CC(C)C)cc2)cc1,1.9% (inactive)
4,O=C(NCCCN1CCOCC1)c1cc2c(s1)CCC2,-5.4% (inactive)
5,O=C(CN1C(=O)NC(Cc2ccccc2)(Cc2ccccc2)C1=O)NCC1CCCCC1,11.9% (inactive)
6,O=C(OCN1C(=O)c2ccccc2C1=O)/C(=C\c1ccco1)NC(=O)c1ccccc1,-78.7% (inactive)
7,COC(=O)CNC(=O)c1ccccc1[N+](=O)[O-],18.9% (inactive)
8,CCOc1ccc(C(CCc2ccccc2)NC(=O)c2ccc(OC)c(OC)c2)cc1OCC (stereo unspecified),23.3% (inactive)
9,CC(CNc1ccc([N+](=O)[O-])cc1)NC(=O)c1ccccc1Br (stereo unspecified),5% (inactive)
10,C=CCn1c(-c2ccc(Cl)cc2)ccc(C#N)c1=O,2.9% (inactive)
11,COc1ccc2c(c1)SC(C)CC2=O (stereo unspecified),13.9% (inactive)
12,CC1(C)CC(=O)C(C=NCCN2CCN(C(=S)Nc3cccc(Cl)c3)CC2)=C(O)C1,-11.3% (inactive)
13,Cc1ccc(-c2csc(N(Cc3ccco3)C(=O)c3cccs3)n2)cc1,11.6% (inactive)
14,CCOC(=O)NNC(=O)c1ccc(Cl)cc1,0.5% (inactive)
15,CC(Oc1ccc(Cl)cc1Cl)C(=O)/C=C/N(C)C (stereo unspecified),-10% (inactive)
16,COc1ccc(/C=N/Nc2nc3ccccc3c(=O)[nH]2)cc1,10% (inactive)
17,O=[N+]([O-])c1ccc(NCCCN2CCOCC2)c(Cl)c1,-17.1% (inactive)
18,Clc1ccc(-n2nnnc2CN2CCCCC2)cc1Cl,-4% (inactive)
19,C=CCOC(=O)C1=C(C)NC(C)=C(C(=O)OCC=C)C1c1cccs1,8.4% (inactive)
20,COc1ccc(-c2cc(C(=O)n3cnc4ccccc43)c3ccccc3n2)cc1,11.7% (inactive)
21,COc1cc(C(=O)N2CCN(C/C=C/c3ccccc3)CC2)cc(OC)c1C,11.7% (inactive)
22,CCCCNC(=S)NNC(=O)c1cc(C)on1,-1.6% (inactive)
23,CN(CC#CCC(c1ccccc1)c1ccccc1)C(C)(C)C,-4.2% (inactive)
24,CC(C)(C)c1cc2cccnc2n1Cc1ccccc1,-9.8% (inactive)

row,SMILES,activation
1,COc1cc(C2C(C(=O)OCCC#N)=C(C)NC3=C2S(=O)(=O)c2ccccc23)cc(OC)c1OC (stereo unspecified),-9% (inactive)
2,c1ccc(CSc2ncnc3c2sc2nc(N4CCOCC4)c4c(c23)CCCC4)cc1,-8.4% (inactive)
3,c1cnc(Nc2nc(-c3ccc4ccccc4c3)cs2)nc1,9.6% (inactive)
4,c1ccc2c(CSCc3nc4ccccc4[nH]3)cccc2c1,-10.8% (inactive)
5,CCOC(=O)c1c(NC(=O)c2ccc(N3CCOCC3)c([N+](=O)[O-])c2)sc(C)c1C,-11.3% (inactive)
6,O=C(CN1CCN(S(=O)(=O)c2ccc(Cl)s2)CC1)NCc1ccc(Cl)cc1,0.3% (inactive)
7,COc1ccc(C(=S)Nc2ccccc2)cc1,-3.8% (inactive)
8,Cc1nn(-c2ccccc2)c(Cl)c1C(=O)Nc1ccccc1,2% (inactive)
9,O=C(CNC(=O)c1cc2c(s1)CCC2)Nc1ccccc1Br,-12.2% (inactive)
10,CCNC(=S)N1CCN(C(=O)c2ccco2)CC1,1% (inactive)
11,COc1cc(/C=N/O)cc(Br)c1OS(=O)(=O)c1ccc(C)cc1,12.9% (inactive)
12,CCOC(=O)COc1cc(OCC(=O)OCC)c2c(=O)cc(-c3ccccc3)oc2c1,15.3% (inactive)
13,Cc1ccc(C(=O)NNC(=O)OC(C)(C)C)c(Cl)c1,2% (inactive)
14,Cc1ccc(NC(=S)N/N=C2/CCCc3c(C)cc(C)cc32)cc1,9.9% (inactive)
15,O=C(CCC(=O)OCc1cccc(C(=O)Oc2ccccc2)c1)Nc1cccc2ccccc12,-9.6% (inactive)
16,O=C(CSCc1c(Cl)cccc1Cl)NN1C(=O)c2ccccc2C1=O,-21.2% (inactive)
17,Cc1ccc(N2C(=O)C(Cc3ccccc3)NC2=S)cc1 (stereo unspecified),-3.9% (inactive)
18,COc1ccc(NC(=O)CSc2nc(N)c(-c3ccccc3)c(=O)[nH]2)cc1,-3.7% (inactive)
19,Cc1nn(C)c(Oc2ccccc2)c1[N+](=O)[O-],-3% (inactive)
20,O=C(CSc1ccc(/C=N/NC(=O)c2cccc(F)c2)o1)Nc1ccccc1,-79% (inactive)
21,CCOc1c2ccc(C(=O)NCc3ccc(OC(F)(F)F)cc3)cc2nn1C,-0.5% (inactive)
22,CC1=NN(C(=O)c2ccccc2Br)C(O)(c2cccnc2)C1 (stereo unspecified),-13.7% (inactive)
23,Cc1nn(-c2ccccn2)c2c1C(c1ccncc1)C1=C(CC(C)(C)CC1=O)N2 (stereo unspecified),3.8% (inactive)
24,Cc1ccc(Oc2ccc3c(c2)C(=O)N(c2cccc4cccnc24)C3=O)cc1,-10.3% (inactive)

row,SMILES,activation
1,Cc1cc(C)c2c(-n3cccc3)c(C(=O)NNS(=O)(=O)c3ccc(F)cc3)sc2n1,11.1% (inactive)
2,Cc1nn(C)cc1C(=O)NNC(=S)Nc1ccc(Cl)cc1,-12.9% (inactive)
3,O=C(NC1=NCCS1)[C@H](Cc1ccccc1)N1C(=O)c2ccccc2C1=O,-7.6% (inactive)
4,CCCCNC(=O)CCn1c(=S)[nH]c2cc3c(cc2c1=O)OCO3,-13.6% (inactive)
5,O=C(c1cccc(F)c1)N1CCN(c2ccc([N+](=O)[O-])c(N3CCCCC3)c2)CC1,-8.2% (inactive)
6,COc1ccc(N(CC(=O)N/N=C/c2cccc3c2OCCO3)S(=O)(=O)c2ccc(NC(C)=O)cc2)cc1,5.2% (inactive)
7,COc1ccccc1-c1n[nH]c2c1[C@H](C)CC[C@H]2C(C)C,15.1% (inactive)
8,COc1cccc2c1OCC(C(=O)NCc1ccc(Cl)cc1Cl)=C2,-78.6% (inactive)
9,COc1ccc([N+](=O)[O-])cc1NC(=O)CCc1ccccc1,-7.7% (inactive)
10,CCn1c2ccccc2c2cc(NC(=O)C/C(C)=N/NC(=O)c3ccccc3N)ccc21,-2.8% (inactive)
11,COc1ccccc1CSc1nc2ccccc2[nH]1,2.2% (inactive)
12,O=C(CNC(=O)c1ccccc1)NCC(=O)OCc1ccc(Cl)cc1,5.3% (inactive)
13,c1ccc(-n2nnnc2NC2CCCCCC2)cc1,12.5% (inactive)
14,COc1ccc(C(=O)NC(=S)Nc2ccccc2N2CCN(S(C)(=O)=O)CC2)cc1OC,-12% (inactive)
15,Cc1nnc(NC(=O)CSc2nc(C3CCCCC3)nc3ccccc23)s1,1.6% (inactive)
16,Cc1c(C(=O)OC(C)C)sc(NC(=O)c2cccnc2)c1C#N,-4.7% (inactive)
17,Cc1ccc(NC(=S)Nc2ncccc2C)c(C)c1,-5.2% (inactive)
18,CCOC(=O)C1CN(S(=O)(=O)c2ccc(F)cc2)C1,6.7% (inactive)
19,CCCC(=O)NC(Nc1ccccc1OC)C(Cl)(Cl)Cl (stereo unspecified),-3.9% (inactive)
20,CC(C)C(=O)OCC(=O)Nc1ccc2c(c1)CCC2,-1.7% (inactive)
21,Cc1ccc(S(=O)(=O)N(CC(=O)N/N=C/c2ccc(F)cc2)c2cccc3cccnc23)cc1,6.1% (inactive)
22,N#Cc1c(C(F)(F)F)cc(-c2ccccc2)nc1SCC(=O)N1CCOCC1,0.7% (inactive)
23,N#C/C(=C1/CCCN1)c1ccccn1,-2.3% (inactive)
24,Cc1cc(C)cc(OCC(=O)NNC(=O)c2cc3ccccc3oc2=O)c1,2% (inactive)
